{"source": "ChEMBL document CHEMBL1961873", "about": "“Compounds: GSK PKIS; Assays: Nanosyn kinase panel” (2012);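 note: each value is a mean percent inhibition of HIPK1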", "data": [{"target": "Homeodomain-interacting protein kinase 1 (Homo sapiens) (UniProt Q86Z02)", "sequence (Q86Z02 whole entry, looked up)": "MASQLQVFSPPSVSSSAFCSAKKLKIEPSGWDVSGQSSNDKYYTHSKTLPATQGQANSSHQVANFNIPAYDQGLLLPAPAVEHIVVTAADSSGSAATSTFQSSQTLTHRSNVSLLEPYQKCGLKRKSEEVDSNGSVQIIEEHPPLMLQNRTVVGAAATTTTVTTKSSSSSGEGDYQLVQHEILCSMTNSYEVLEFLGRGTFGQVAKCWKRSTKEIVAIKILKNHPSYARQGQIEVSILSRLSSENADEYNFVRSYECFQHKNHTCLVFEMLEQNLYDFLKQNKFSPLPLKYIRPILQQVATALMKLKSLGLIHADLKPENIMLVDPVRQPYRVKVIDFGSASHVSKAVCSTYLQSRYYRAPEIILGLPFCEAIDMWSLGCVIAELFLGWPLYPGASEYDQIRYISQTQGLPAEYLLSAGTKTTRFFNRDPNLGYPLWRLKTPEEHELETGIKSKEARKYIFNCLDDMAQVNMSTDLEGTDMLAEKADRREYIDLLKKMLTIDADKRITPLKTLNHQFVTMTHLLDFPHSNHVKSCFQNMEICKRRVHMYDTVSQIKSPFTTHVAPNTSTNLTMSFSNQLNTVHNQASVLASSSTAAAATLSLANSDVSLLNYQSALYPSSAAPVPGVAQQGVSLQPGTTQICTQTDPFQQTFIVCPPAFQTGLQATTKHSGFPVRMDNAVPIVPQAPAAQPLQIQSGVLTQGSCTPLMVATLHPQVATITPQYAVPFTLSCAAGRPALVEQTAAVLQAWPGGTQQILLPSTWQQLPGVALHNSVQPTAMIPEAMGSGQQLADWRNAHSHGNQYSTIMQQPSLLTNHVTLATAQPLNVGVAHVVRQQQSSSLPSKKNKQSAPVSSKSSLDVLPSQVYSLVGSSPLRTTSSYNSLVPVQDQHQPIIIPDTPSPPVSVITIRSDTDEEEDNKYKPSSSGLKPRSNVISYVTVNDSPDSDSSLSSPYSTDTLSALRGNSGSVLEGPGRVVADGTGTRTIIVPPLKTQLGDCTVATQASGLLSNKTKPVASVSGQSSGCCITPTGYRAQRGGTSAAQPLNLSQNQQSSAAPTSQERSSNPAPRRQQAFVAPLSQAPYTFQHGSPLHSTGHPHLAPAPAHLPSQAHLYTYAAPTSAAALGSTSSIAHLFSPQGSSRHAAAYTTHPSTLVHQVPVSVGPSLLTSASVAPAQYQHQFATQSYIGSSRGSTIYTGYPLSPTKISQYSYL", "conditions": "at 0.1 µM", "units": {"inhibition": "%"}, "values": [{"smiles": "CS(=O)(=O)CCNCc1cc(-c2cc3c(Nc4ccc(OCc5cccc(F)c5)c(Cl)c4)ncnc3s2)cs1", "inhibition": -2.22}, {"smiles": "CCC(=O)Nc1ccc(C)c(-c2ccc(C(=O)NCC3CC3)cc2)c1", "inhibition": -3.16}, {"smiles": "COc1cc(Nc2ncc3c(C)nc(-c4cccc(C(F)(F)F)c4)n3n2)cc(OC)c1OC", "inhibition": 4.84}, {"smiles": "Fc1ccc(-c2nc3n(c2-c2ccncc2)CCS3)cc1", "inhibition": -4.87}, {"smiles": "NC(=O)c1cc(-c2ccncc2)cc(-c2ccccc2)c1N", "inhibition": -1.44}, {"smiles": "CCc1nccc2c1nc(-c1nonc1N)n2CC", "inhibition": -0.74}, {"smiles": "CN(C)c1ccc2c(c1)/C(=C/Nc1ccc(S(N)(=O)=O)cc1)C(=O)N2", "inhibition": 0.15}, {"smiles": "CS(=O)(=O)CCNCc1ccc(-c2ccc3ncnc(Nc4ccc(OCc5ccccc5)c(Br)c4)c3c2)o1", "inhibition": -5.84}, {"smiles": "Cc1nnc(-c2ccc(C)c(-c3ccc(C(=O)NCc4ccc(Cl)cc4)cc3)c2)o1", "inhibition": -2.88}, {"smiles": "Cc1ccc(C(=O)NC2CCC2)cc1-c1ccc(C(=O)NCC2CC2)cc1", "inhibition": -0.93}, {"smiles": "Clc1ccc(CNc2nccc(-c3cnn4ncccc34)n2)cc1", "inhibition": 14.8}, {"smiles": "c1ccc(-c2n[nH]cc2-c2ccnc(-c3ccc(OCCN4CCOCC4)cc3)c2)nc1", "inhibition": 0.91}, {"smiles": "CCS(=O)(=O)c1ccc(OC)c(Nc2ncc(-c3cccc(-c4ccccc4F)c3)o2)c1", "inhibition": 1.49}, {"smiles": "COc1cc2ncn(-c3cc(OCc4cccs4)c(C(N)=O)s3)c2cc1OC", "inhibition": 1.93}, {"smiles": "O=C1Nc2ccccc2/C1=C/Nc1ccc(-n2cncn2)cc1", "inhibition": 2.9}, {"smiles": "C/C(Nc1ccc(S(N)(=O)=O)cc1)=C1/C(=O)Nc2ccccc21", "inhibition": -1.51}, {"smiles": "CCc1cccc(CC)c1/C=C/c1cncc(C(=O)NC)c1", "inhibition": 1.64}, {"smiles": "NC(=O)c1cc(-c2ccc(F)cc2)cc(-c2ccncc2)c1N", "inhibition": 1.44}, {"smiles": "O=C(NCC1CC1)c1ccc(-c2cccc(C(=O)NC3CC3)c2)cc1", "inhibition": -0.22}, {"smiles": "COc1ccc2ncn(-c3cc(O[C@H](C)c4ccccc4Cl)c(C(N)=O)s3)c2c1", "inhibition": -4.71}, {"smiles": "O=C1Nc2ccc(I)cc2C1=Cc1cc(Br)c(O)c(Br)c1", "inhibition": -1.21}, {"smiles": "Fc1ccc(-c2ncn(CCCN3CCOCC3)c2-c2ccncc2)cc1", "inhibition": -3.44}, {"smiles": "COc1ccc2cc(-c3c(-c4ccncc4)nc(-c4ccc([S+](C)[O-])cc4C)n3C)ccc2c1", "note": "(centres undefined)", "inhibition": 3.05}, {"smiles": "COC(=O)Nc1nc2ccc(Sc3ccc(NC(=O)Nc4cc(C(F)(F)F)ccc4F)cc3)cc2[nH]1", "inhibition": 1.74}, {"smiles": "CN(C)CCCNc1nccc(-c2c(-c3ccc(F)cc3)nn3cc(C(F)(F)F)ccc23)n1", "inhibition": -4.22}, {"smiles": "CCS(=O)(=O)c1ccc(OC)c(Nc2ncc(-c3ccccc3Cl)o2)c1", "inhibition": 1.24}, {"smiles": "Fc1ccc(-c2c(-c3ccncc3)nc3n2CCS3)cc1", "inhibition": -3.99}, {"smiles": "CCN(CC)Cc1ccc(Nc2nccc(-c3cnn4ncccc34)n2)cc1", "inhibition": 50.6}, {"smiles": "COc1cc2ncn(-c3cc(OCCc4ccccc4)c(C(N)=O)s3)c2cc1OC", "inhibition": -0.4}, {"smiles": "Cc1ccc(NC(=O)c2ccoc2)cc1-c1ccc(C(=O)NCC2CC2)cc1", "inhibition": -3.48}, {"smiles": "NS(=O)(=O)c1ccc(N/N=C2\\C(=O)Nc3ccc(C(=O)NCCCn4ccnc4)cc32)cc1", "inhibition": 4.8}, {"smiles": "NCc1ccc(-n2c(-c3nonc3N)nc3cnccc32)cc1", "inhibition": 1.51}, {"smiles": "COc1cccc(-n2cnc3c(N/N=C/c4ccncc4)ncnc32)c1", "inhibition": -2.33}, {"smiles": "C[C@@H](Oc1cc(-n2cnc3ccc(OC4CCN(C)CC4)cc32)sc1C(N)=O)c1ccccc1Cl", "inhibition": -4.32}]}]}
